{"source": "paper PMC4552634", "about": "“A New Set of Chemical Starting Points with Plasmodium falciparum Transmission-Blocking Potential for Antimalarial Drug Discovery” (PLoS ONE, 2015)", "note": "In all, about 13,000 compounds went through this assay and about 3,200 (25%) showed an effect of 50% or more. The list shows a part of the results."}
{"test_system": "P. falciparum stage V gametocytes", "parameters": "BacTiter-Glo ATP luminescence viability of purified stage V gametocytes in 384-well plates, per cent inhibition versus DMSO", "settings": "48 h, 5 µM; inhibitor", "units": {"% Inhibition": "%"}}
{"smiles": "Cc1c(C)c2c(c(C)c1O)CC[C@](C)(C(=O)N1CCC(CN3CCC(c4c[nH]c5ccccc45)CC3)CC1)O2", "note": "[TCMDC-139892]", "% Inhibition": -67.77}
{"smiles": "O=C(Nc1cccc(C(F)(F)F)c1)Nc1nc2ccc([N+](=O)[O-])cc2s1", "note": "[TCMDC-123631]", "% Inhibition": 27.05}
{"smiles": "COc1c(C(=O)NC2CCN(Cc3ccccc3)C2)cnc2ccccc12", "note": "(centres unmarked) [TCMDC-138996]", "% Inhibition": -11.57}
{"smiles": "c1ccc(CN2CCC(Nc3ccc(-c4cn[nH]c4-c4ccccn4)nc3)CC2)cc1", "note": "[TCMDC-138750]", "% Inhibition": 73.03}
{"smiles": "COc1cc(C)nc2ccc(NC(=O)c3ccc(C(=O)Nc4ccc5nc(C)cc(OC)c5c4)cc3)cc12", "note": "[TCMDC-139502]", "% Inhibition": 14.93}
{"smiles": "CCOC(=O)c1c(C)noc1Nc1cccc(C)c1C", "note": "[TCMDC-131454]", "% Inhibition": -30.94}
{"smiles": "COc1ccc([N+](=O)[O-])cc1N(Cc1ccccc1-c1ccccc1)S(=O)(=O)c1ccc(C(F)(F)F)cc1", "note": "[TCMDC-141595]", "% Inhibition": -1.284}
{"smiles": "O=C1NC(=O)C(c2ccc(Cl)cc2)=C1Nc1cccc(S(=O)(=O)C(F)(F)F)c1", "note": "[TCMDC-139487]", "% Inhibition": 41.44}
{"smiles": "O=C(NC(=O)c1ccccc1O)c1ccccc1O", "note": "[TCMDC-125868]", "% Inhibition": 4.896}
{"smiles": "COc1cccc(C(=O)C2CC2CN2CC=C(c3c[nH]c4ccc(OC)nc34)CC2)c1", "note": "(stereo not drawn) [TCMDC-136875]", "% Inhibition": 11.19}
{"smiles": "COCCNCc1ccc(-c2cccc(CN(C(=O)CCC3CCCC3)C3CCN(Cc4ccccc4)CC3)c2)cc1", "note": "[TCMDC-140552]", "% Inhibition": 102.7}
{"smiles": "COc1cccc(Cc2c(C)nc3nc(N)nc(N)c3c2C)c1", "note": "[TCMDC-137650]", "% Inhibition": 36.32}
{"smiles": "CCNC(=O)N[C@@H]1CN[C@@H](C#Cc2cc3c(Nc4ccc(OCc5cccc(F)c5)c(Cl)c4)ncnc3s2)C1", "note": "[TCMDC-135409]", "% Inhibition": -11.09}
{"smiles": "O=C(Nc1cccc(C(F)(F)F)c1)c1ccc(S(=O)(=O)NCC2CCCN(CC3CCCCC3)C2)cc1", "note": "(stereo not drawn) [TCMDC-132777]", "% Inhibition": 92.44}
{"smiles": "CN(C)C(=O)CC(=O)NCc1c(Cl)cccc1Cl", "note": "[TCMDC-131769]", "% Inhibition": -6.865}
{"smiles": "COc1ccc(CN2CCCN(Cc3cccc(C(=O)Nc4ccc(C)c(F)c4)c3)CC2)cc1", "note": "[TCMDC-135960]", "% Inhibition": -17.45}
{"smiles": "COc1ccc2ncc(F)c(CCN3C[C@H](CNCc4cc(C#N)c5c(c4)OCCO5)[C@H](O)C3)c2n1", "note": "[TCMDC-136275]", "% Inhibition": 16.8}
{"smiles": "CCCOc1cccc(C(=O)N[C@@H](Cc2ccccc2)[C@H](O)CNCc2ccccc2OC)c1", "note": "[TCMDC-136706]", "% Inhibition": 81.52}
{"smiles": "OC(COCc1ccc(-c2ccccc2)cc1)CN1CCCCC1", "note": "(stereo not drawn) [TCMDC-132069]", "% Inhibition": -30.91}
{"smiles": "O=C(Nc1ccc(-c2cccc(-c3nc4ccc(C(F)(F)F)cc4[nH]3)c2)cc1)c1cccnc1", "note": "[TCMDC-136926]", "% Inhibition": 86.45}
{"smiles": "COc1cc(-n2cnc3cc(-c4ccc([N+](=O)[O-])cc4)sc3c2=O)ccc1OCCN1CCCC1", "note": "[TCMDC-138916]", "% Inhibition": 104.9}
{"smiles": "COc1ccc2nccc([C@@H](O)CN3CCC(NC(=O)C(c4ccsc4)N4CCN(c5ccccc5OC)CC4)CC3)c2c1", "note": "(stereo partly drawn) [TCMDC-140994]", "% Inhibition": -19.96}
{"smiles": "O=C(NCCOc1ccccc1)[C@H](Cc1ccccc1)Nc1ccnc(NCC2CCCCC2)n1", "note": "[TCMDC-134710]", "% Inhibition": 2.198}
{"smiles": "O=C(/C=C/c1ccc(Cl)c(Cl)c1)NC1CCC(N2CCC(c3c[nH]c4ccccc34)CC2)CC1", "note": "(stereo not drawn) [TCMDC-139778]", "% Inhibition": -27.83}
{"smiles": "Fc1cccc(Cn2ncc3cc(Nc4ncnc5sc(C#Cc6ncc[nH]6)cc45)ccc32)c1", "note": "[TCMDC-135428]", "% Inhibition": -11.76}
{"smiles": "CCNc1cc(C(=O)N[C@@H](Cc2ccccc2Cl)[C@H](O)CNC2CCCCC2)cc(N2CCCCS2(=O)=O)c1", "note": "[TCMDC-135223]", "% Inhibition": 16.84}
{"smiles": "CCCCC(NCC)c1ccc(OCCOc2ccc(C(CCCC)NCC)cc2)cc1", "note": "(centres unmarked) [TCMDC-137612]", "% Inhibition": 115.6}
{"smiles": "CCc1cccc(-c2cc(=N)n(C)c3nc(N)[nH]c(=O)c23)c1", "note": "[TCMDC-137737]", "% Inhibition": -30.45}
{"smiles": "O=C1NC(c2ccccc2)C2(CCN(CC(O)COc3cccc4ncccc34)CC2)O1", "note": "(stereo not drawn) [TCMDC-136710]", "% Inhibition": -26.23}
{"smiles": "Cc1cc(=O)[nH]c(-n2nc(C)cc2NC(=O)C2(c3ccc(Cl)cc3)CCCC2)n1", "note": "[TCMDC-124943]", "% Inhibition": 43.65}
{"smiles": "COc1ccc(C(=C(C)CC(C)C(=O)O)c2ccccc2)cc1", "note": "(centres unmarked) [TCMDC-131745]", "% Inhibition": -8.546}
{"smiles": "Cc1ccc(N2C(N)=NC(N)=NC2(C)C)cc1", "note": "[TCMDC-131578]", "% Inhibition": 18.97}
{"smiles": "COC(=O)c1ccc(CC(C)NCC(O)c2ccc3ccc4ccccc4c3c2)cc1", "note": "(stereo not drawn) [TCMDC-131429]", "% Inhibition": 28.11}
{"smiles": "CCCCCCn1c(Sc2ccc(C#N)c([N+](=O)[O-])c2)nnc1-c1cc(OC)cc(OC)c1", "note": "[TCMDC-135589]", "% Inhibition": 37.66}
{"smiles": "O=C(NCCN1CCCC1)c1cccc(-c2ccc(-c3nc4ccccc4[nH]3)cc2)c1", "note": "[TCMDC-132324]", "% Inhibition": -2.761}
{"smiles": "CCN(CC)CCN(Cc1ccc(-c2ccc(C(F)(F)F)cc2)cc1)C(=O)Cn1c(CCc2cccc(F)c2F)nc(=O)c2cc(F)ccc21", "note": "[TCMDC-141096]", "% Inhibition": 73.36}
{"smiles": "Cc1ccc(-c2cc3nc4c(c(NCCCn5ccnc5)n3n2)CCC4)cc1", "note": "[TCMDC-124390]", "% Inhibition": 12.49}
{"smiles": "C=C(F)c1sc(CNCCCNc2nc3ccccc3[nH]2)c(C)c1Br", "note": "[TCMDC-141307]", "% Inhibition": 13.46}
{"smiles": "CCOC(=O)c1c(C)n(-c2ccccc2)c2ccc(OC(=O)c3ccc(S(=O)(=O)N(CC)CC)cc3)cc12", "note": "[TCMDC-125723]", "% Inhibition": 7.356}
{"smiles": "COc1cccc(C(O)CNc2ccnc(Nc3ccc(Cl)cc3)n2)c1", "note": "(stereo not drawn) [TCMDC-136575]", "% Inhibition": 5.772}
{"smiles": "O=C(NCc1ccco1)c1ccc(S(=O)(=O)c2ccc(Cl)cc2)cc1", "note": "[TCMDC-124393]", "% Inhibition": 65.45}
{"smiles": "COc1cccc(C(NC(=O)c2ccccc2)c2ccc3cccnc3c2O)c1", "note": "(stereo not drawn) [TCMDC-125755]", "% Inhibition": 75.54}
{"smiles": "O=C(Nc1ccc(Cn2ncc(N3CCCNCC3)c(Cl)c2=O)cc1)Nc1ccc(F)cc1[N+](=O)[O-]", "note": "[TCMDC-141926]", "% Inhibition": -31.19}
{"smiles": "CS(=O)(=O)c1ccc(CCNCc2ccc(-c3ccc(CN(C(=O)C4CC(=O)c5ccccc54)C4Cc5ccccc5C4)cc3)nc2)cc1", "note": "(stereo not drawn) [TCMDC-141509]", "% Inhibition": 97.27}
{"smiles": "O=C(CN1CCC2(CCC1=O)CC(=O)c1ccccc1O2)NCCN1CCOCC1", "note": "(centres unmarked) [TCMDC-133148]", "% Inhibition": 11.41}
{"smiles": "CC(=O)c1c(Cc2cccc(C(F)(F)F)c2)c[nH]c1C", "note": "[TCMDC-124434]", "% Inhibition": -10.65}
{"smiles": "COC(=O)c1ccc2[nH]cc(C3CCN(CCC4CCN(C(=O)/C=C/c5ccc(Cl)c(Cl)c5)CC4)CC3)c2c1", "note": "[TCMDC-139787]", "% Inhibition": 19.69}
{"smiles": "Cc1cccnc1CNc1nccc2c(C)c(C)[nH]c12", "note": "[TCMDC-134148]", "% Inhibition": -85.57}
{"smiles": "Cn1cc(CCNc2ccnc(N3CCC(c4ncc[nH]4)CC3)n2)c2ccccc21", "note": "[TCMDC-135120]", "% Inhibition": 26.64}
{"smiles": "CN(C)CCCNc1ncnc2c1[nH]c1ccc(F)cc12", "note": "[TCMDC-125598]", "% Inhibition": -5.367}
{"smiles": "COc1ccc(C(=O)N[C@@H](CC(C)C)C(=O)N[C@H](/C=N/NC(=O)c2ccccc2)CCc2ccccc2)cc1OCCN1CCOCC1", "note": "[TCMDC-135529]", "% Inhibition": -24.16}
{"smiles": "Cn1cnc(CCNC(=O)c2ccc(-c3cccc(-c4nc5cc(C(F)(F)F)ccc5[nH]4)c3)cc2)c1", "note": "[TCMDC-132493]", "% Inhibition": 1.105}
{"smiles": "COc1cc(NC(=O)N2CCOC(CCN3CCC4(CCc5ccccc54)CC3)(c3ccc(Cl)c(Cl)c3)C2)cc(OC)c1OC", "note": "(stereo not drawn) [TCMDC-135346]", "% Inhibition": -4.106}
{"smiles": "O=C(NCCc1cccc(F)c1)c1cc(Br)cc(N2CCN(c3ccncc3)CC2)c1", "note": "[TCMDC-135145]", "% Inhibition": 3.253}
{"smiles": "CCN(CC)CCN(Cc1ccc(-c2ccc(C(F)(F)F)cc2)cc1)C(=O)Cn1cc(CCCCc2cccc(F)c2F)c(=O)c2ccccc21", "note": "[TCMDC-141340]", "% Inhibition": 60.46}
{"smiles": "Cc1ccc(S(=O)(=O)N(CCCN2CCN(C)CC2)Cc2csc(-c3ccc(CNCc4ccccc4)cc3)n2)cc1", "note": "[TCMDC-141602]", "% Inhibition": 64.23}
{"smiles": "Cn1nc(-c2ccc(Cl)cc2)c2cc(C(=O)NCCN3CCOCC3)sc21", "note": "[TCMDC-124416]", "% Inhibition": 0.2691}
{"smiles": "CCCOc1ccc(C(=O)Nc2nonc2-c2ccc(OC)c(OC)c2)cc1", "note": "[TCMDC-125471]", "% Inhibition": 84.04}
{"smiles": "CCOc1cc(Cc2cnc(N)nc2N)cc(OCC)c1OCCCCC(=O)OC", "note": "[TCMDC-137176]", "% Inhibition": -10.63}
{"smiles": "CCn1ncc(Cl)c1CN(C)S(=O)(=O)c1ccc2ccccc2c1", "note": "[TCMDC-124904]", "% Inhibition": 17.76}
{"smiles": "O=C(O)C(F)(F)F.c1cc(CNCCc2ccncc2)cc(-c2ccc(-c3nc4ccccc4[nH]3)s2)c1", "note": "[TCMDC-132842]", "% Inhibition": -14.4}
{"smiles": "COc1cccc(C(=O)Nc2ccc(-c3nc4ccccc4[nH]3)cc2)c1", "note": "[TCMDC-124429]", "% Inhibition": 5.991}
{"smiles": "COc1cccc(CC(=O)N2CCC(n3c(C)nc4ccc(C)cc43)CC2)c1", "note": "[TCMDC-124791]", "% Inhibition": 93.69}
{"smiles": "O=c1cc(NCCCNCc2ccc(Cl)c(Cl)c2)[nH]c2ccc(C(F)(F)F)cc12", "note": "[TCMDC-139407]", "% Inhibition": 4.234}
{"smiles": "CC(C)c1ccc(S(=O)(=O)Nc2cccc(CCN3CCC(N4CCCCC4)CC3)c2)cc1", "note": "[TCMDC-134075]", "% Inhibition": 76.83}
{"smiles": "CS(=O)(=O)CCNc1nccc(N2CCc3ncnc(Nc4ccc(OCc5cccc(F)c5)c(Cl)c4)c3C2)n1", "note": "[TCMDC-135425]", "% Inhibition": 8.296}
{"smiles": "O=C(Nc1cccc(CN2CCCN(Cc3ccc(O)cc3)CC2)c1)c1ccc(-c2ccccc2)cc1", "note": "[TCMDC-141850]", "% Inhibition": 69.39}
{"smiles": "CC(C)C[C@H](NC(=O)c1ccc(OCCN2CCOCC2)cc1)C(=O)N[C@H](/C=N/N1CC(=O)NC1=O)CCc1ccccc1", "note": "[TCMDC-136155]", "% Inhibition": 17.61}
{"smiles": "CC1CN=C(c2ccc(NC(=O)c3ccc(C(=O)Nc4ccc(C5=NCC(C)N5)cc4)cc3)cc2)N1", "note": "(stereo not drawn) [TCMDC-137474]", "% Inhibition": 8.984}
{"smiles": "N=C(N)CCN(Cc1ccc(Cl)cc1)c1ccc(Cl)cc1", "note": "[TCMDC-131840]", "% Inhibition": 54.29}
{"smiles": "Cc1cccc(-c2nc(Nc3ccncc3)c3ccc([N+](=O)[O-])cc3n2)n1", "note": "[TCMDC-134702]", "% Inhibition": 85.91}
